Bioassay records: PubChem BioAssay, National Center for Advancing Translational Sciences (NCATS)
NPC1 prom act: qHTS Assay for NPC1 Promoter Activators; Potency, µM (titrated, usually from 9.22 µM), for inactives: at the highest dose activation, most hits filed as activators; 320,000 compounds, 2.4% hits; Huh7 NPC1 promoter luciferase reporter, 24 h; AID 485313, 2010; note: % of control where 0% means no effect; nearly all actives have a fitted effect of over 60% in size
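Luminescence from an NPC1 promoter-driven luciferase reporter in stably transfected Huh7 cells was measured after 24 h compound treatment at 37 °C, followed by 10 min ambient incubation with luciferase detection reagent.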
Rab9 prom act: qHTS Assay for Rab9 Promoter Activators. Potency, µM (highest dose often 9.22 µM), for inactives: top-dose activation, negative = inhibition, most hits filed as activators. 320,000 compounds, 2.8% hits. Huh7 Rab9 promoter-luciferase reporter, luminescence, 24 h; note: % of control where 0% means no effect; nearly all actives have a fitted effect of over 60% in size
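Using Huh7 cells stably transfected with Rab9 promoter–luciferase, compounds were incubated 24 h at 37 °C, 5% CO2; luciferase luminescence was read 10 min after reagent addition.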
KinaseGlo FLuc: Counterscreen for Luciferase (Kinase-Glo TM) Inhibition | Luciferin 4-monooxygenase (Photuris pensylvanica), Q27757 | Kinase-Glo luciferase, ATP luminescence, 8 min | Potency, µM (titrated, usually from 38.3 µM), for inactives: at the highest dose activity change, negative = inhibition, most hits filed as inhibitors | 200,000 compounds, 0.28% hits | AID 1379, 2008; note: % is set by controls: 0 for no effect and ±100 for the full control effect; nearly all actives have a fitted effect of over 60% in size
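Compound is pinned into ATP-containing buffer (10 uM ATP, imidazole pH 7.2, 7 mM MgCl2). Kinase-Glo luciferase reagent is then added. Light output is recorded following an 8-min room-temperature incubation.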
FLuc modulator: qHTS profiling assay for firefly luciferase inhibitor/activator using purifed enzyme and Km concentrations of substrates (counterscreen for miR-21 project); Potency, µM (highest dose often 57.5 µM), for the others: at the highest dose activity change, negative = inhibition, usual class: inhibitors; purified FLuc, Km substrates, luminescence inhibition; 360,000 compounds, 6.9% hits;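 note: plate controls were vehicle for no effect and reference inhibitor for full effect; nearly all actives have a fitted effect of over 55% in size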
Target sequence (P08659 whole entry, looked up): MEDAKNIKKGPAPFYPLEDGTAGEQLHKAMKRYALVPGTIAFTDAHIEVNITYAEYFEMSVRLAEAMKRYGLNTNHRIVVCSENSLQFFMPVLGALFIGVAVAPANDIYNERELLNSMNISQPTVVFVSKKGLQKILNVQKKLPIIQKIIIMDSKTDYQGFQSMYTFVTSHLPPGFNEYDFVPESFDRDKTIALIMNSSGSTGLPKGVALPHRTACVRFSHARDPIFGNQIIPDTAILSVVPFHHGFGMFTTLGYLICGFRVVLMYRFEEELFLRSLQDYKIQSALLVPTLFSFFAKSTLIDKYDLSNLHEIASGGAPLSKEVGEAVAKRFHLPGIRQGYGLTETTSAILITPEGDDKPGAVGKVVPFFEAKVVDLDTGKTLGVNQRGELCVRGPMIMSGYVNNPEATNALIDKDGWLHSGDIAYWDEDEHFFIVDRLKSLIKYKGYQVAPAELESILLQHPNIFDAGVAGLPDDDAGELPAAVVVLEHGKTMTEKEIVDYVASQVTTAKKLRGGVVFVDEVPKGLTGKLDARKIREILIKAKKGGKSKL
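Purified P. pyralis luciferase (10nM final) with 10uM D-luciferin and 10uM ATP (Km levels) in 50mM Tris acetate pH 7.5, 10mM Mg acetate, 0.01% Tween-20, 0.05% BSA; qHTS 6-point titration, ~60 µM downward; luminescence read.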
SMN2 splice enh: qHTS Assay for Enhancers of SMN2 Splice Variant Expression. HEK293 SMN2-luciferase splicing reporter, luminescence, 30-36 h. 210,000 compounds, 2.8% hits. AID 1458, 2008. Potency, µM (highest dose often 46.1 µM), without a hit: at the highest dose activity change, positive = activation, hits mostly activators; note: % of control where 0% means no effect; nearly all actives have a fitted effect of over 55% in size
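HEK293 cells carry an SMN2 […]–luciferase reporter in which exon 7 inclusion puts luciferase in frame. Cells were plated 10-12 h before compound addition, then incubated 30-36 h at 37C. ONE-Glo luminescence was read; sodium butyrate at 4.5 mM final served as control.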
ELG1 genotox: qHTS screen for small molecules that induce genotoxicity in human embryonic kidney (HEK293T) cells expressing luciferase-tagged ELG1 | HEK293T ELG1-luciferase reporter, luminescence, 16 h | Potency, µM (top dose mostly 46 µM), for the others: top-dose activity change, positive = activation, actives largely listed as activators | 330,000 compounds, 1.3% hits | AID 504466, 2011; note: % of control where 0% means no effect; nearly all actives have a fitted effect of over 60% in size
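Genotoxicity was scored as increased ELG1-luciferase reporter signal, measured by ONE-Glo luminescence (30 min, room temperature). Compound or vehicle exposure of the HEK293T reporter cells lasted 16 hr at 37°C.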
Active calls of the source: *; ? = inconclusive; . = no result shown; [ ] = another dose, or the depositor's remark. Rows were chosen to be rich in hits. Some 7.5% of all compounds tested hit in one or more screens of this group. Calls come from the whole dose curve; as a rule, active = well fitted curve in the direction sought with a large enough effect; inconclusive = small, poorly fitted or top-dose-only effect, or another doubt; inactive = no such curve, though single readings can be large; an effect the other way counts as inactive or inconclusive. Potency is the fitted concentration of half-maximal effect.

SMILES	NPC1 prom act	Rab9 prom act	KinaseGlo FLuc	FLuc modulator	SMN2 splice enh	ELG1 genotox
Cc1nc2ccc(NC(=O)CS(=O)(=O)c3ccccc3)cc2s1	?	?	.	15µM*	.	?
COc1cc(OC)cc(C(=O)O/N=C(\N)c2ccncc2)c1	2%	-2%	-3%	?	-2%	-2%
O=C(Cn1cc(SCc2ccc(F)cc2)c2ccccc21)N1CCCCC1	.	.	.	-15%	.	.
Clc1cccc(-c2ccc(C=Nc3ccc(N4CCOCC4)cc3)o2)c1Cl	1%	0%	-13%	3.4µM*	.	1%
Cc1cc(Cl)ccc1OCc1nc(-c2ccc(O)cc2)n[nH]1	-3%	0%	7%	11µM*	10%	-2%
CC[C@@H](C)[C@H](NC(=O)Cc1c(C)c2c(cc(C)c3c(C)coc32)oc1=O)C(=O)O	-12%	-2%[1.84 µM]	.	?	.	2%
COc1ccc(-c2cc(C(=O)NC3CCCC3)no2)cc1OC	?	25%	-3%	-3%	2%	7%
COc1ccc(C2CC(c3c(O)cc(C)oc3=O)=NCCS2)c(OC)c1 (stereo unspecified)	?	-7%	-10%	11µM*	?	10µM*
CCNC(=O)c1cnc2sc(N3CCCCCC3)nn2c1=O	.	.	.	5%	.	.
CCOC(=O)c1nc2c(ccc3ccccc32)cc1C	-1%	0%	.	15µM*	.	5%
COc1ccc(C(=O)Nc2cccc(OC(=O)c3ccc(C)c(C)c3)c2)cc1	?	24%	4%	11µM*	?	10%
CCOc1cc(-c2cc(-c3ccc(N)cc3)nc(N)c2C#N)ccc1O	1%	9%	-4%	-13%	13µM*	-1%
CC(=O)c1ccc(NC(=S)NC2CCCC(C)C2C)cc1 (stereo unspecified)	-2%	2%	0%	?	12%	1%
CC(=O)c1cccc(OCc2cc(C(=O)N(C)C(C)c3ccccn3)no2)c1 (stereo unspecified)	2%	7%	.	4%	.	-5%
CCOc1cc(/C=N/Nc2nc(N3CCCC3)nc(N3CCCC3)n2)ccc1O	-5%	1%	-3%	-15%	-9%	-2%
Cc1ccc2oc(=O)c(/C=C(\O)C(C)(C)C)nc2c1	-2%	13%	1%	-10%	11%	0%
CCOC(=O)C1CCN(C(=O)c2cn(-c3ccccc3)nc2-c2cccnc2)CC1	1%	4%	-1%	13µM*	-2%	1%
CCC(=O)N1CCc2cc(S(=O)(=O)NC(CC(C)C)C(=O)Nc3cc(C)ccc3OC)ccc21 (stereo unspecified)	.	.	.	-5%	-5%	.
Cc1cc(Nc2cccc(Cl)c2C)n2nc(Cc3ccccc3)nc2n1	.	.	.	6%	-19%	.
O=C(CC1CCCC1)Nc1ccc(Br)cc1	?	?	.	17µM*	.	?
CCOc1ccc(CCNC(=O)Cn2ncn3c(cc4ccccc43)c2=O)cc1OCC	.	.	.	5%	8%	.
COc1ccccc1CNC(=O)c1cc(S(=O)(=O)N2CCCCCC2)cn1C	.	.	.	-3%	.	.
CC(C)(C)c1ccc(/C=N/N2C(=O)CSC2=S)cc1	12%	16%	.	17µM*	.	7%
NNc1nncc2ccccc12	2.6µM*	2.3µM*	-9%	.	13µM*	.
CN(C)c1ccc(C(=O)OCC(=O)NC2CCCCCC2)cc1	-4%	0%	-1%	-3%	-5%	-7%
Cc1ccnc(N=Cc2nc(-c3ccccc3Br)oc2O)c1	22%	?	-7%	5.4µM*	58%	12%
COc1cccc(-n2c(-c3ccccc3F)nc3c(cnn3-c3ccc(C)cc3)c2=O)c1	.	.	.	-13%	-19%	.
